Results on 23 compounds are retold here after PubChem BioAssay (EPA / NIEHS).

Assay [1] can be described thus: APR_HepG2_NuclearSize_24hr: Apredica 24-hour HepG2 Assay for Nuclear Size (AID 2282907). The settings on record: high-content imaging, actives raise or lower the signal. The gist of the method: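 HepG2, 24 hr dosing, 10-pt 0.39–200 uM, duplicates, 0.5% DMSO final; 3.7% formaldehyde fix, 0.5% Triton X-100; Hoechst 33342 nuclear stain; ArrayScan HCS, Cell Cycle analysis → nuclear size; bidirectional fit vs DMSO.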

Assay [2] can be described thus: APR_HepG2_CellLoss_24hr: Apredica 24-hour HepG2 Assay for Cell Loss (AID 2282908).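 On AC50: fit in both directions so a hit may be cell loss or gain.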 The settings on record: high-content imaging. The essentials:
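10-pt dose, 0.39–200 uM, n=2/plate; DMSO 0.5% v/v final as negative control. Fix 3.7% formaldehyde 30 min RT, permeabilize 0.5% Triton X-100, stain Hoechst 33342 2 ug/mL, image 20x. Nuclear count, bidirectional fit vs DMSO.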

Assay [3] can be described thus: APR_HepG2_MicrotubuleCSK_24hr: Apredica 24-hour HepG2 Assay for Microtubule CSK Stabilty (AID 2282909). The settings on record: HepG2 microtubule cytoskeleton imaging, actives raise or lower the signal. The essentials:
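Human liver HepG2, 24 h dosing, 0.39–200 uM ×10 conc, dup, 0.5% DMSO. 3.7% formaldehyde fix, 0.5% Triton perm, anti-alpha-tubulin (1:200)/Cy5 secondary + Hoechst. HCS imaging, 6 fields/well; gain/loss fit vs DMSO.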

A short description of assay [4]: APR_HepG2_MitoticArrest_24hr: Apredica 24-hour HepG2 Assay for Mitotic Arrest (AID 2282910). Conditions: high-content imaging, actives raise or lower the signal. The gist of the method: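 HepG2 human liver cells were exposed to compounds at 0.39–200 uM (10 concentrations, duplicate) in 0.5% v/v DMSO for 24 hr, then fixed and immunostained for phospho-histone H3 with Hoechst 33342. Mitotic arrest came from HCS fluorescent imaging, fitted bidirectionally against DMSO.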

Assay [5] is described as follows: APR_HepG2_MitoMembPot_24hr: Apredica 24-hour HepG2 Assay for Mitochondrial Membrane Potential (AID 2282911). Conditions: imaging, actives raise or lower the signal. The essentials: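 Cells are dosed for 24 hr across 0.39 to 200 uM with solvent held at 0.5% DMSO. They are then stained with 250 nM MitoTracker Red CMXRos for 30 min, fixed in 3.7% formaldehyde and imaged.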

Assay [6] in a line: APR_HepG2_MitoMass_24hr: Apredica 24-hour HepG2 Assay for Mitochondrial Mass (AID 2282912). Conditions: high-content imaging, actives raise or lower the signal. The essentials:
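Mitochondrial mass is read as MitoTracker Red fluorescence intensity from automated imaging, with bidirectional curve fitting relative to DMSO. HepG2 cells received compound (0.39–200 uM, 0.5% DMSO final) for 24 hr and were dye-loaded (250 nM, 30 min) before formaldehyde fixation.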

Assay [7] can be described thus: APR_HepG2_p53Act_24hr: Apredica 24-hour HepG2 Assay for p53 Activation (AID 2282913).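 Further: p53 protein immunofluorescence averaged per cell in HepG2 with Hoechst nuclei.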 Conditions: high-content imaging, actives raise or lower the signal. The gist of the method:
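Human HepG2 liver cells; 24 hr cpd treatment, 0.39–200 uM, 0.5% DMSO final. Fixed in 3.7% formaldehyde, permeabilized with 0.5% Triton X-100, stained with anti-p53/Cy5 plus Hoechst 33342. Six images per well at 20x; gain or loss vs DMSO.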

Assay [8] in a line: APR_HepG2_CellCycleArrest_72hr: Apredica 72-hour HepG2 Assay for Cell Cycle Arrest (AID 2282914). Conditions: high-content imaging, actives raise or lower the signal. The essentials:
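Read-out is Hoechst-stained nuclear DNA content measured by automated fluorescence imaging (20x, six images per well), fitted in both directions relative to DMSO. Human HepG2 liver cells received 0.39–200 uM compound for 72 hr at 0.5% v/v DMSO.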

Assay [9] can be described thus: APR_HepG2_CellLoss_72hr: Apredica 72-hour HepG2 Assay for Cell Loss (AID 2282915). Conditions: high-content imaging. The gist of the method:
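HepG2 cells were exposed for 72 hr to compounds at 0.39–200 uM (ten concentrations, duplicate) in 0.5% v/v final DMSO. Nuclei were stained with Hoechst 33342 after 3.7% formaldehyde fixation, imaged at 20x, and counted; fits bidirectional versus DMSO.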

Assay [10] is described as follows: APR_HepG2_CellCycleArrest_24hr: Apredica 24-hour HepG2 Assay for Cell Cycle Arrest (AID 2282905).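 Further: cell cycle arrest scored as ratio of 2N to 4N nuclear DNA content.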 The settings on record: imaging, actives raise or lower the signal. The gist of the method:
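HepG2, 24 hr dosing, 10-pt 0.39–200 uM in duplicate, 0.5% DMSO. Fixed 3.7% formaldehyde, permeabilized 0.5% Triton X-100, Hoechst 33342 2 ug/mL. Imaged 20x; nuclear DNA content quantified; bidirectional fit vs DMSO.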

Structures are written as SMILES. Calls of active or inactive are those of the source. How the source made its calls: active means hit-call score of the fitted dose curve at least 0.9, where 1 is the maximum; inactive means score below 0.9.

For the compound `COC(=O)[C@H]1[C@H]2C[C@@H]3c4[nH]c5cc(OC)ccc5c4CCN3C[C@H]2C[C@@H](OC(=O)c2cc(OC)c(OC)c(OC)c2)[C@@H]1OC`, the result in [1] and in assay [8] was inactive. The concentration at half-maximal activity (AC50) (commonly the concentration giving half of the maximal activity seen) in assay [2] was 37.6 µM (active); in assay [3], 44.3 µM (active); in [4], 31.1 µM (active); in [5], 90.2 µM (active); in assay [6] it was 41.2 µM (active); in assay [7] it was 40.3 µM (active). Also, in assay [9], the half-maximal activity concentration (AC50) was 19.5 µM (active).
In the case of `CC(N)=O`, the compound was classed as inactive in assay [1], in [2], in assay [3], in assay [4], in assay [5] and in assay [6]. For the same compound, the compound was called inactive in assay [8]. The AC50 in assay [9] is 115 µM (active).
For `CCN(CC)CCOc1ccc(C(=C(Cl)c2ccccc2)c2ccccc2)cc1`, the outcome in assay [10] was inactive. In addition, the half-maximal activity concentration (AC50) in [1] was 15.7 µM (active); in assay [2], 48 µM (active); in assay [3], 81.2 µM (active); in assay [4], 10.8 µM (active); in assay [5], 0.0258 µM (active); in [6] it was 155 µM (active). Moreover, the AC50 in [8] was 26.5 µM (active); in assay [9], 13.7 µM (active).
As for `O=C1O[C@H]([C@H](O)CO)C(O)=C1O`, the call in assay [1], in [2], in assay [3], in [4], in assay [5] and in assay [6] was inactive. Besides, the call in [7], in assay [8] and in [9] was inactive.
As to `CS(=O)(=O)c1ccc([C@@H](C[C@H]2CCC(=O)C2)C(=O)Nc2cnccn2)cc1Cl`, the compound was called inactive in assay [10], in assay [1], in assay [2], in assay [3], in assay [4] and in assay [5]. For the same compound, the call in assay [6], in assay [8] and in assay [9] was inactive.
On to `CCCCC(CC)CO` (stereo not drawn), for which the result in [1], in [2], in assay [3], in assay [4], in assay [5] and in [6] was inactive. In addition, the compound was called inactive in assay [8] and in assay [9].
With `C=CCc1ccc(OC)c(OC)c1`, the compound was classed as inactive in [10], in assay [1], in assay [2], in assay [3], in [4] and in [5]. Further, the compound was called inactive in assay [6], in assay [8] and in assay [9].
For `CCCCCCC(CCCCCCCCCCC(=O)OCC(COC(C)=O)OC(C)=O)OC(C)=O` (stereo not drawn), the outcome in assay [1], in assay [2], in assay [3], in [4], in assay [5] and in [6] was inactive. Moreover, the result in [7], in [8] and in [9] was inactive.
Take `O=C(Oc1ccccc1)c1cccc(C(=O)Oc2ccccc2)c1`: the compound was called inactive in assay [1], in assay [2], in [3], in assay [4], in assay [5] and in assay [6]. Moreover, in [8], the compound was called inactive. Also, the AC50 in [9] is 113 µM (active).
`CCC(C)N(C)C(=O)c1cc2ccccc2c(-c2ccccc2Cl)n1` (stereo not drawn): the call in assay [1], in [3], in assay [5] and in assay [8] was inactive. For the same compound, the AC50 in assay [2] is 64.9 µM (active); in [4], 66.8 µM (active); in assay [6], 82.4 µM (active); in assay [7] it was 66.9 µM (active); in assay [9], 73.1 µM (active).
For `CN(C)C(=O)NC1(c2ccccc2)CCN(CC[C@@]2(c3ccc(F)c(F)c3)CN(C(=O)c3ccccc3)CCO2)CC1`, the outcome in assay [10], in assay [1], in [2], in assay [3], in assay [5] and in assay [8] was inactive. Moreover, the AC50 in assay [4] is 101 µM (active); in assay [6] it was 97.8 µM (active); in assay [9], 111 µM (active).
As for `Cc1ccc(C(C)(C)C)c(O)c1`, the compound was classed as inactive in [10]. Moreover, the AC50 in assay [1] is 112 µM (active); in assay [2], 108 µM (active); in assay [3], 113 µM (active); in assay [4], 106 µM (active); in [5], 122 µM (active); in assay [6] it was 107 µM (active). For the same compound, the values for the AC50 in [8] and in [9] were 110 µM (active) and 145 µM (active), respectively.
In the case of `CC(=O)OCC(COC(C)=O)OC(C)=O`, the compound was classed as inactive in [10], in [1], in assay [2], in assay [3], in assay [4] and in [5]. Besides, the result in assay [6], in assay [8] and in assay [9] was inactive.
Consider `CN(C)CCCN(C)CCCN(C)C`, for which the compound was classed as inactive in assay [10], in [1], in [2], in [3], in assay [4] and in assay [5]. For the same compound, the call in assay [6], in [8] and in assay [9] was inactive.
With `CC(C)NCC(O)c1ccc(O)c(O)c1` (stereo not drawn), the compound was called inactive in assay [10], in assay [1], in assay [2], in [3], in assay [4] and in assay [5]. The outcome in assay [6] and in [8] was inactive. Moreover, the AC50 in assay [9] is 91.3 µM (active).
In the case of `O=C1CCCCC1`, the outcome in assay [10], in assay [1], in assay [2], in assay [3], in [4] and in assay [5] was inactive. The result in [6], in assay [8] and in assay [9] was inactive.
On to `C/C=C/C=C/C(=O)O`, for which the outcome in assay [10], in assay [1], in [2], in assay [3], in assay [4] and in assay [5] was inactive. Further, in assay [6], the compound was classed as inactive. The results for the AC50 in [8] and in [9] were 71.5 µM (active) and 83.7 µM (active), respectively.
As for `CCCCc1nc2cccnc2n1Cc1ccc(-c2ccccc2-c2nnn[nH]2)cc1`, the AC50 in [1] is 51 µM (active); in assay [2], 32.6 µM (active); in [3] it was 35.7 µM (active); in assay [5], 23.1 µM (active); in assay [6], 28.1 µM (active); in [9], 65.2 µM (active). The result in assay [4] and in [8] was inactive.
As for `O=Cc1ccccc1C=O`, the call in [1], in [2], in [3], in [4], in assay [5] and in assay [6] was inactive. Also, the result in assay [8] and in assay [9] was inactive.
With `CCCCOC(=O)CCCCC(=O)OCCCC`, the result in assay [1], in assay [2], in assay [3], in [4], in assay [5] and in assay [6] was inactive. Besides, the compound was called inactive in assay [8] and in assay [9].
As to `CC(=O)O[C@]1(C(C)=O)CC[C@H]2[C@@H]3C=C(Cl)C4=CC(=O)[C@@H]5C[C@@H]5[C@]4(C)[C@H]3CC[C@@]21C`, the compound was called inactive in assay [1], in assay [2], in assay [3], in [4], in assay [5] and in [6]. Also, the compound was classed as inactive in [8] and in assay [9].
Take `COC(=O)CCC(=O)OC`: the call in assay [1], in assay [2], in assay [3], in assay [4], in assay [5] and in [6] was inactive. The compound was called inactive in assay [8] and in [9].
Turning to `O=[Si]=O`, the compound was called inactive in [1], in [2], in assay [3], in [4], in assay [5] and in [6]. For the same compound, the compound was called inactive in [8]. Further, the AC50 in [9] was 61.4 µM (active).
